The results in this text go back to PubChem BioAssay AID1569 (National Center for Advancing Translational Sciences (NCATS), 2009).

Records with an inconclusive call do not appear. Active and inactive are the calls of the source. Calls follow the shape of the dose curve; as a rule, active = well fitted inhibition curve with a large enough effect; inconclusive = small, poorly fitted or top-dose-only effect, or effect the other way, or another doubt; inactive = no such curve, though single readings can be large or run the other way.
Potency is read from the fitted curve at half-maximal effect.

This experiment is described as follows: Confirmation Concentration-Response Assay for lipid storage modulators. Also: nearly all actives have a fitted effect of over 80% in size. To be noted: Drosophila S3 cells, lipid droplet BODIPY/CellTracker ratio, 18-24 h; series mostly up to 46.1 µM. Summed up: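 Cells at 5,000/well received compound as a titration plus oleic acid (added as 400 uM solution) and were incubated 18–24 h at 24 °C. BODIPY 493/503 lipid signal and CellTracker Red cell count were read by 488-nm laser-scanning cytometry. Activity was normalised to 20 uM Triacsin C.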
For `CNC(=O)c1sc2nc(-c3ccc(OC)cc3)cn2c1C`, the Potency was 15.8 µM (active).

For `CCN1CCN(Cc2ccc(NC(=O)c3ccc(C)c(NC(=O)c4c[nH]c5cc(C(F)(F)F)ccc5c4=O)c3)cc2C(F)(F)F)CC1`, the Potency was 8.88 µM (active).

Take `COc1cc2c(cc1NC(=S)NC(=O)c1c(OC)cccc1OC)oc1ccccc12`: the Potency is 2.17 µM (active).

On to `CCOC(=O)c1cc2c(ccn2-c2ccc(F)cc2)n1CC(=O)N(CC)CC`, for which the Potency was 2.17 µM (active).

For `O=C(Nc1ccc(S(=O)(=O)N2CCCCC2)cc1)c1ccc(CN2CCc3ccccc3C2)cc1`, the Potency is 7.91 µM (active).

`Cc1ccc(C(C(=O)NC2CCCCC2)N(Cc2ccco2)C(=O)Cc2c[nH]c3ccccc23)o1` (stereo not drawn): the Potency was 4.45 µM (active).

`CC(C)(C)c1cc[n+](C2=C([O-])c3ccccc3C(=O)/C2=N\S(=O)(=O)c2cccs2)cc1`: the Potency is 28.1 µM (active).

In the case of `CCOC(=O)C1CCN(C(=O)C2(NC(=O)Nc3ccc(F)cc3F)CCCCC2)CC1`, the Potency was 1.77 µM (active).

With `Cc1ccc(S(=O)(=O)N(C)C)cc1NC(=O)COC(=O)c1sc2cc(Cl)ccc2c1Cl`, the Potency is 14.1 µM (active).

As to `CCOC(=O)c1cc(CC)sc1NC(=O)C1CC(=O)NN1Cc1ccccc1` (stereo not drawn), the Potency was 0.315 µM (active).

For the compound `COc1ccc(CCNC(=O)Cn2cnc3c(cnn3-c3ccccc3Cl)c2=O)cc1OC`, the Potency entry was “inactive”.

Take `COc1ccc(/C=C(/NC(=O)c2cccs2)C(=O)Nc2ccc(C)cc2)cc1OC`: the Potency is 0.25 µM (active).

With `O=C(CC(O)(C(F)(F)F)C(F)(F)F)Nc1ccc(Cl)c(Cl)c1`, the Potency is 9.96 µM (active).

`CCc1ccc(CN(C)C(=O)c2ccc3c(=O)n4c(nc3c2)CCC4)cc1`: the Potency result is “inactive”.

Consider `CCCCc1c(O)nc(SCC(=O)NCCc2ccc(OC)c(OC)c2)[nH]c1=O`, for which the Potency entry is “inactive”.

Turning to `CCOC(=O)C1CCN(C(=O)C2(NC(=O)NC3CCCCC3)CCCCC2)CC1`, the Potency is 1.41 µM (active).

In the case of `COc1ccc(CCNC(=O)COc2cc(O)c3c(c2)OC(C)(C)CC3=O)cc1OC`, the Potency result is “inactive”.

Consider `COc1ccc(CCNC(=O)CSc2nc(O)cc(=O)[nH]2)cc1OC`, for which the Potency entry was “inactive”.
